In PubChem BioAssay:
The source made the active and inactive calls.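 Rule for the calls, unless noted: active = visual image review flags a hit and inhibition of aggregation exceeds 20%; inconclusive = visual hit but inhibition at or below 20%; inactive = no hit on visual image review.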

Experiments:
[1] = inhibitors of TNFa-induced NFkB p65 translocation, primary screen, imaging, HUVEC, MLSMR starter and 10KST1 sets (AID 438;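 active = inhibition above 20% together with a positive visual image hit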;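 note: compound added about 3h40 before a 20 min TNFalpha stimulation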;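 for inhibition: signal is the nuclear over cytoplasmic p65 intensity ratio per well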); details: HUVEC TNFa-induced p65 nuclear translocation; cell count: measured here: nuclei count (cytotoxicity indicator), at 2.08 µM; inhibition: at 2 µM, stronger effect = higher value, 0% TNFa-plus-vehicle, 100% no-TNFa wells
[2] = inhibitors of mutant huntingtin aggregation, primary screen, imaging, exon1htt(103Q)mCFP cells, high-content imaging (AID 483); details: exon1htt(103Q)mCFP cell line, aggregate imaging, at 2 µM; inhibition of aggregation: stronger effect = higher value; nuclei count: measured here: cell count, toxicity;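 note: compound exposure lasted 3 days before fixation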;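 for nuclei count: percent of the per-plate median nuclei count of sample wells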
[3] = inhibitors of E-selectin induction by TNFa, primary screen, imaging, HUVEC, immunofluorescence, MLSMR starter and 10KST1 sets (AID 487;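 active = visually confirmed hit in the image check and inhibition above 20%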;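 for inhibition: signal is fraction of cell area covered by stained E-selectin grains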;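 for nuclei count: 100% = median nuclei count of all wells on the same plate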); details: HUVEC TNFalpha-induced E-selectin immunofluorescence imaging, at 2 µM; inhibition: stronger effect = higher value; nuclei count: measured here: cell number, toxicity
[4] = biological target: Voltage-gated potassium channel subunit beta-2 (Rattus norvegicus) (UniProt P62483); experiment: KvBeta enzyme negative modulators, primary screen, biochemical, NADPH fluorescence (AID 622;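 active = fluorescence slope higher than the sample average by over 3 SD, cut at about -0.22 in these data, passing the limit was not always enough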;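 note: slope of raw intensity against log time taken from 70 to 1610 s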); details: recombinant KvBeta, 4-cyanobenzaldehyde reduction, at 10 µM, stronger effect = higher value
[5] = biological target: Voltage-gated potassium channel subunit beta-2 (Rattus norvegicus) (UniProt P62483); experiment: KvBeta positive modulators, primary screen, biochemical, NADPH fluorescence (AID 623;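 active = NADPH fluorescence slope more negative than the mean of all samples by about 3 SD, 99.7% confidence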;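 note: fluorescence intensity change per second fitted from 20 to 320 s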); details: Recombinant KvBeta, NADPH fluorescence decrease slope, 10 min; at 10 µM; stronger effect = lower value
[6] = biological target: Alpha-2C adrenergic receptor (Homo sapiens) (UniProt P18825); experiment: modulators of alpha2C/GIRK thallium flux, primary screen, cell-based, HEK293 alpha2C/GIRK1/2 (AID 624;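 active = fluorescence slope after compound addition differing from the mean of all screened samples at 99.7% confidence, in either direction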;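 note: slope of fluorescence ratio to pre-addition baseline per second over 15 to 24 s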); details: thallium flux BTC fluorescence, at 10 µM, actives lie on both sides
[7] = inhibitors of Sendai virus-induced IRF3 signaling, primary screen, TLR/RLR signaling modifier project, cell-based, Sendai virus stimulus, luciferase, 10K MLSCN set (AID 602276;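 active = inhibition at or above 50% at 10 µM; inactive = inhibition below 50%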;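 note: firefly luciferase from ISG56 promoter only with Renilla not read in this screen; 0% = Sendai virus plus DMSO and 100% = medium plus DMSO without virus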); details: HEK293 RL24 IRF3 luciferase reporter, at 10 µM, stronger effect = higher value
[8] = inhibitors of poly I:C-induced TLR3 signaling, primary screen, cell-based, poly I:C stimulus, luciferase, 10K MLSCN set (AID 602277;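 active = inhibition of the reporter signal at or above 50%; inactive = inhibition below 50%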); details: HEK293-TLR3 RL24 IRF3 luciferase reporter, at 10 µM, stronger effect = higher value

Chain of Alpha-2C adrenergic receptor (Homo sapiens) (P18825 whole entry, looked up): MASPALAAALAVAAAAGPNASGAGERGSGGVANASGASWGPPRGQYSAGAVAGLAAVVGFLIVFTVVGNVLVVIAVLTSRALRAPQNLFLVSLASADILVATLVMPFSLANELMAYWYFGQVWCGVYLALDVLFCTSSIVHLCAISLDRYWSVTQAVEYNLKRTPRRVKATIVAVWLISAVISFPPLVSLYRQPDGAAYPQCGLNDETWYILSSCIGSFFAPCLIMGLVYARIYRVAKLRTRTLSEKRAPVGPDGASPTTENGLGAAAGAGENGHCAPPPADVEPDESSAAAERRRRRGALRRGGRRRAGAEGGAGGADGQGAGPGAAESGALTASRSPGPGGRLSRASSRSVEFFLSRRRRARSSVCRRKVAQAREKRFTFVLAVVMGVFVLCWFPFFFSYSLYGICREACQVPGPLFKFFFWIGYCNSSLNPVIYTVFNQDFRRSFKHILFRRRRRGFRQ
Chain of Voltage-gated potassium channel subunit beta-2 (Rattus norvegicus) (P62483 whole entry, looked up): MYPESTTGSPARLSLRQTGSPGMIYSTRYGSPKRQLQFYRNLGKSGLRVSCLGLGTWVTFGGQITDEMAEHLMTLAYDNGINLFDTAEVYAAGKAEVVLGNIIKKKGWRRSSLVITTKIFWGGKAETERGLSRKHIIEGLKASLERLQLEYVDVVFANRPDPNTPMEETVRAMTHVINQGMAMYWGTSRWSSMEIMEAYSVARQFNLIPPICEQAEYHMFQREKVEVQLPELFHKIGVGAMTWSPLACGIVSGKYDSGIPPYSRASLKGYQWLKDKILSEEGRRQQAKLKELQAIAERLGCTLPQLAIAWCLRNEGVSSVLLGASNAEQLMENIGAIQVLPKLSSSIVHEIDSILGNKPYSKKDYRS

SMILES | cell count [1] | inhibition [1] | inhibition of aggregation [2] | nuclei count [2] [%] | inhibition [3] | nuclei count [3] [%] | fluorescence slope [4] | NADPH fluorescence slope [5] | slope [6] | inhibition [7] | inhibition [8]
O=C1CC(Cc2ccccc2)C(=O)N1CCCn1ccnc1 (stereo not drawn) | 429 | -4.9% (inactive) | 10.8% (inactive) | 100 | 36.4% (inactive) | 102 | -0.346 (inactive) | -6e-05 (inactive) | 0.00527 (inactive) | 17.7% (inactive) | 25% (inactive)
CCCCN(C)C(=O)CS(=O)(=O)Cc1nc(-c2cccc(OC)c2)oc1C | 737 | 1.1% (inactive) | 13.9% (inactive) | 98.3 | -26.7% (inactive) | 115 | -0.518 (inactive) | -3.7e-05 (inactive) | 0.00718 (inactive) | 16.1% (inactive) | 16.3% (inactive)
CN(CCc1ccccn1)C(=O)CCNC(=O)Cn1cnc2ccccc2c1=O | 202 | -7.4% (inactive) | -4.7% (inactive) | 99.5 | -6.6% (inactive) | 110 | -0.611 (inactive) | 1.1e-05 (inactive) | 0.00589 (inactive) | 13.8% (inactive) | 14.4% (inactive)
CCCc1nnc2n1N=C(c1ccc(-c3cc(Cl)ccc3Cl)o1)CS2 | 248 | 6.2% (inactive) | 4.8% (inactive) | 100 | 17.1% (inactive) | 89 | -0.447 (inactive) | -5.1e-05 (inactive) | 0.00311 (inactive) | 8.08% (inactive) | 29.1% (inactive)
O=C(c1cnc2n(c1=O)CCS2)N1CCc2ccccc21 | 529 | 9.1% (inactive) | -15.5% (inactive) | 114 | -39.6% (inactive) | 114 | -0.51 (inactive) | 4.8e-06 (inactive) | 0.00669 (inactive) | 14.9% (inactive) | 27% (inactive)
COC(=O)Nc1ccc(NC(C)=O)cc1 | 398 | -4.4% (inactive) | 20.9% (inactive) | 82.1 | 6.8% (inactive) | 94.6 | -0.493 (inactive) | 6e-05 (inactive) | 0.00538 (inactive) | -9.94% (inactive) | -5.16% (inactive)
O=C(O)c1cc2c(s1)CCCC2 | 473 | 6.3% (inactive) | 8.1% (inactive) | 100 | 15.7% (inactive) | 111 | -0.383 (inactive) | -2.9e-06 (inactive) | 0.00578 (inactive) | 4.53% (inactive) | 8.58% (inactive)
CCC1CCCN1Cn1cnc2c([nH]c3ccc(OC)cc32)c1=O (stereo not drawn) | 602 | -7.6% (inactive) | 3.4% (inactive) | 108 | -53.1% (inactive) | 86.2 | -0.396 (inactive) | -1.1e-05 (inactive) | 0.0053 (inactive) | 11.1% (inactive) | 26.1% (inactive)
CC1Cc2nc(SCC(=O)Nc3nccs3)n(C)c(=O)c2S1 (stereo not drawn) | 584 | 12% (inactive) | 12.8% (inactive) | 109 | -23.5% (inactive) | 111 | -0.539 (inactive) | -2.7e-05 (inactive) | 0.00648 (inactive) | 11.6% (inactive) | 28.2% (inactive)
CC1CCN(C(=O)CN2C(=O)C(C)(C)Oc3ccc(C(=O)NC4CCCC4)cc32)CC1 | 458 | 0.3% (inactive) | -4.6% (inactive) | 84.4 | -83.6% (inactive) | 117 | -0.503 (inactive) | -1.2e-05 (inactive) | 0.00666 (inactive) | -6.8% (inactive) | 14.6% (inactive)
Cc1cc(-n2c(C)cc(C(=O)CSc3nnnn3-c3ccc(Cl)cc3)c2C)no1 | 415 | 4.2% (inactive) | 2.2% (inactive) | 94 | -55.8% (inactive) | 109 | -0.403 (inactive) | -3.2e-05 (inactive) | 0.00589 (inactive) | 9.68% (inactive) | 13.2% (inactive)
CCOC(=O)CSc1nnc(Cn2nnc(-c3ccccc3)n2)n1CC | 415 | -0.8% (inactive) | 5.4% (inactive) | 109 | -34.4% (inactive) | 164 | -0.402 (inactive) | 2.4e-05 (inactive) | 0.006 (inactive) | 15.9% (inactive) | 21.4% (inactive)
CCc1ccccc1NC(=O)CSc1ncn[nH]1 | 306 | 9% (inactive) | -8.6% (inactive) | 101 | 40% (inactive) | 102 | -0.397 (inactive) | -1.9e-06 (inactive) | 0.00367 (inactive) | 1.64% (inactive) | 32.7% (inactive)
Cc1sc(NC(=O)CSc2nnc(COc3ccccc3)n2C)c(C#N)c1C | 602 | 2.2% (inactive) | 15.6% (inactive) | 93.8 | -77.2% (inactive) | 113 | -0.335 (inactive) | 5.1e-06 (inactive) | 0.00494 (inactive) | -3.28% (inactive) | -13.7% (inactive)
COc1cc(C(=O)OCC(=O)N(C)Cc2ccccc2)cc(OC)c1OC | 405 | 5.1% (inactive) | -1.2% (inactive) | 110 | -264% (inactive) | 119 | -0.535 (inactive) | -0.00012 (inactive) | 0.00533 (inactive) | 15.1% (inactive) | 20.6% (inactive)
CCOc1ccc2nc(SCc3ccc(C(=O)OC)o3)[nH]c2c1 | 335 | 15.9% (inactive) | 16.9% (inactive) | 96.5 | -39.4% (inactive) | 112 | -0.546 (inactive) | 2e-06 (inactive) | 0.00497 (inactive) | 8.32% (inactive) | -5.74% (inactive)
Cc1cc(=O)oc2c1c(C)nn2-c1ccc(C(=O)OC(C)C)cc1 | 741 | -2.9% (inactive) | -39.6% (inactive) | 106 | -67.2% (inactive) | 106 | -0.529 (inactive) | -1.2e-05 (inactive) | 0.00612 (inactive) | 8% (inactive) | 26.1% (inactive)
CC(C)Cn1c(=O)c(C(=O)Nc2ccccc2S(N)(=O)=O)c(O)c2ccccc21 | 740 | -1% (inactive) | -9.5% (inactive) | 99.4 | 60.6% (active) | 92.3 | -0.393 (inactive) | -3.1e-05 (inactive) | 0.00741 (inactive) | -1.36% (inactive) | -18.4% (inactive)
C=CCc1cc(OC)ccc1OCC(O)CN1CCN(c2ccc(OC)cc2)CC1 (stereo not drawn) | 402 | 2.5% (inactive) | 1.9% (inactive) | 105 | -16.2% (inactive) | 106 | -0.629 (inactive) | 7.7e-07 (inactive) | 0.00605 (inactive) | 12.2% (inactive) | 22.6% (inactive)
C=C(Cl)COC(=O)[C@H]1C2C=CC(C2)C1C(=O)O (stereo partly drawn) | 347 | -5% (inactive) | -18.6% (inactive) | 96.9 | -29.7% (inactive) | 124 | -0.435 (inactive) | 5.3e-05 (inactive) | 0.00591 (inactive) | -6.49% (inactive) | 2.25% (inactive)
Cc1noc(C)c1CSc1nnc2scc(-c3ccc(Cl)cc3)n12 | 339 | -0.4% (inactive) | -18.6% (inactive) | 120 | -88.2% (inactive) | 122 | -0.52 (inactive) | -2.1e-05 (inactive) | 0.00506 (inactive) | -1.42% (inactive) | 6.73% (inactive)
O=C(c1cnccn1)N(c1ccccc1)C1(C(=O)NC2CCCC2)CCCCC1 | 630 | -15.7% (inactive) | 4.8% (inactive) | 96.4 | -31.9% (inactive) | 116 | -0.518 (inactive) | -5.8e-05 (inactive) | 0.00495 (inactive) | 6.65% (inactive) | 16.5% (inactive)
Cc1ccc2nc(NC(=O)CN(C)S(=O)(=O)c3cccc4nsnc34)sc2c1 | 379 | -5.3% (inactive) | -0.2% (inactive) | 113 | -38.2% (inactive) | 101 | -0.41 (inactive) | -4.4e-05 (inactive) | 0.00524 (inactive) | 32.6% (inactive) | 25% (inactive)
CCOC(=O)N1CCC(c2cc(=O)n3[nH]cc(C(=O)OC)c3n2)CC1 | 534 | 6.8% (inactive) | -16.8% (inactive) | 58.3 | 7.4% (inactive) | 103 | -0.541 (inactive) | -1.8e-05 (inactive) | 0.00674 (inactive) | 16.5% (inactive) | 35.8% (inactive)
Nc1nc(-c2ccc(Cl)cc2)nn1C(=O)c1cccnc1 | 293 | 4.2% (inactive) | -4.2% (inactive) | 96.8 | 40.8% (inactive) | 105 | -0.397 (inactive) | 6.7e-06 (inactive) | 0.00507 (inactive) | -0.966% (inactive) | -2.82% (inactive)
O=C(NCCCN1CCOCC1)c1ccc(CS(=O)(=O)c2c(Cl)cccc2Cl)o1 | 440 | 0.9% (inactive) | -10.5% (inactive) | 98.2 | -46.8% (inactive) | 103 | -0.458 (inactive) | 2.8e-05 (inactive) | 0.00463 (inactive) | -8.21% (inactive) | 6.97% (inactive)
O=C1CCCN1CCCNc1ncnc2c1[nH]c1ccc(Cl)cc12 | 465 | 0.8% (inactive) | -18.4% (inactive) | 101 | -164% (inactive) | 119 | -0.391 (inactive) | 3.6e-05 (inactive) | 0.00715 (inactive) | -14.5% (inactive) | -66.1% (inactive)
COc1ccc(-n2c(SCc3ccc(C#N)cc3)nnc2-c2ccccn2)cc1 | 692 | -5.8% (inactive) | -4.4% (inactive) | 105 | -18.8% (inactive) | 118 | -0.599 (inactive) | -3.8e-05 (inactive) | 0.00521 (inactive) | -1.12% (inactive) | 11.2% (inactive)
